In PubChem BioAssay (NCI) one finds growth data, which are given here for twelve compounds.

Structures are written as SMILES. The panel holds about 83,000 compounds, 20% with a hit somewhere; the sample as a whole holds those more often.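 Cell lines were cultured in 96-well plates, exposed to a single compound concentration, and assessed for percent growth 48 hours later.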 A number with no mark means an inactive call. Activity calls are given as the source filed them. How the source made its calls: active means growth percent below 10; inactive means the rest.

This test has as its system HL-60(TB) leukemia. In words: NCI-60 one-dose screen, 48 h (100 = growth as untreated, 0 = no growth, -100 = all killed). The following applies: 10 µM unless noted.
As for `CCCCSc1cc(C)nc(N)n1`, the growth was 96.6%.

Turning to `Cc1cscc(C)c1=S`, the growth is 111%. With `CCc1ccc(C2=C(O)C(=O)C(c3ccc(CC)cc3)=C(O)C2=O)cc1` the figure was -57.6% (active).

Consider `COc1ccc([C@H]2[C@H](C(=O)Nc3cccnc3)c3ccccc3C(=O)N2c2ccccc2)cc1`, for which the growth was 90.2%. With `Cc1cccc2c(=O)c3c(sc12)c(NCCCNCCO)nc1ccccc13` the figure was 14.6%. With `N=C(N)c1ccc(-c2ccc(-c3ccccc3)s2)cc1`, the growth is -34.2% (active).

As to `CC(C)(O)CC(=O)NCCn1ccc2ncnc(Nc3ccc(Oc4cccc(C(F)(F)F)c4)c(Cl)c3)c21`, the growth was 2.51% (active). Consider `CC1CC(O)C2C3(C)CCCC2(COC3=O)C12CCC1(CCOC1=O)O2` (configuration not stated), for which the growth is 121%.

With `CCOC(=O)Cc1csc2nc(-c3ccccc3)nn12`, the growth was 53%. Consider `O=C1c2cc3c(cc2-c2c1c1ccc(F)cc1c(=O)n2CCCNCCO)OCO3`, for which the growth was -58.1% (active).

Consider `Cc1ccc(C2CC(c3cccs3)=NN2c2ccc(S(N)(=O)=O)cc2)s1` (configuration not stated), for which the growth is 88.4%.

On to `O=C(/C=C/c1ccc(C(F)(F)F)cc1)c1ccc(Nc2nc(NCCO)nc(Nc3ccc(Cl)cc3)n2)cc1`, for which the growth is 77%.
